BoNT F protease: BoNT/F light chain protease inhibitors, primary screen, biochemical, flow cytometry, MLPCN library | Multiplex microsphere protease cleavage assay | Botulinum neurotoxin type F light chain protease (Clostridium botulinum) | inhibition, % at 10 µM | AID 588497, 2011 | 0.22% of 360,000 active; in the data active = inhibition above about 35%, passing the limit was not always enough; inconclusive = no clear call, values can overlap the other calls; note: plate controls were buffer without enzyme for full effect and enzyme alone for no effect
Anthrax LF prot: Bacillus anthracis LF protease inhibitors, primary screen, biochemical, multiplex microsphere, MLPCN library; 0.12% of 360,000 active; Lethal factor (Bacillus anthracis), P15917; inhibition, % at 10 µM; multiplex microsphere protease cleavage assay; note: plate controls were buffer without enzyme for full effect and enzyme alone for no effect
MazF activator: activators of E. coli MazEF toxin-antitoxin RNase, primary screen, biochemical, fluorescence, uHTS; Endoribonuclease toxin MazF (Escherichia coli (strain K12)), P0AE70; FAM/BHQ RNA-DNA oligo cleavage fluorescence, 5 h; activation, % at 20 µM; 0.32% of 350,000 active; AID 504720, 2011; in the data active = activation above about 50%
Target sequence (P0AE70 whole entry, looked up): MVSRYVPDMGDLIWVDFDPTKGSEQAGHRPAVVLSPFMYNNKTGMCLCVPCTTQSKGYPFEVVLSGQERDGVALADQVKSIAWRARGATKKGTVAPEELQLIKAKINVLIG
DUSP3 inh: VHR1 phosphatase inhibitors, primary screen, biochemical, absorbance, uHTS; inhibition, % at 13.3 µM; 0.52% of 290,000 active; AID 1654, 2009; recombinant VHR phosphatase, pNPP absorbance; in the data active = inhibition above about 50%
Target sequence (P51452 whole entry, looked up): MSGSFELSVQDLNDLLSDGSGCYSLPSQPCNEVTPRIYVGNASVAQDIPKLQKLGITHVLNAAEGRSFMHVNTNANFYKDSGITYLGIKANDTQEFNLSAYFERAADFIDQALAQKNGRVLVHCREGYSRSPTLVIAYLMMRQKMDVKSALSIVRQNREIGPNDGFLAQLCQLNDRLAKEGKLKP
BoNT A protease: BoNT/A light chain protease inhibitors, primary screen, biochemical, flow cytometry, MLPCN library; Botulinum neurotoxin type A light chain protease (Clostridium botulinum A str. ATCC 3502); multiplex microsphere protease substrate cleavage; inhibition, % at 10 µM; 0.17% of 360,000 active; note: plate controls were buffer without enzyme for full effect and enzyme alone for no effect
Autofluor counter: compound fluorescence in toxin protease inhibitor counterscreen; compound autofluorescence counterscreen, microsphere flow cytometry; active compounds read high; fluorescence intensity (no concentration beside the values); 3.1% of 360,000 active; in the data active = fluorescence intensity above about 16000; inconclusive = no clear call, values can overlap the other calls
The depositor's hits bear a star. Compounds with a hit are over-represented: about 4.1% of the library has one in this group of screens. Cut-off read from the data, not from the text of the source, unless noted: active = inhibition above about 30%; inconclusive = no clear call, values can overlap the other calls; inactive = below that.

Screening COc1ccc(C(=O)Nc2n[nH]c(-c3ccncc3)n2)cc1 returned BoNT F protease -4, Anthrax LF prot -4, MazF activator 3, DUSP3 inh -7, BoNT A protease -6 and Autofluor counter 18001*.
`O=C(Nc1cccc2ccccc12)N(CCO)C1CCS(=O)(=O)C1` (stereo not drawn) gave BoNT F protease 8, Anthrax LF prot -15, MazF activator -36, DUSP3 inh 20, BoNT A protease -1 and Autofluor counter 3148.
Screening O=C(NN=Cc1cccc(O)c1O)c1ccccc1 returned BoNT F protease -12, Anthrax LF prot 1, BoNT A protease -2 and Autofluor counter 6323.
For Cc1ccc(-c2nnc(SCC(=O)CC(=O)Nc3ccccc3)n2-c2ccccc2)cc1 the results were BoNT F protease -9, Anthrax LF prot 2, MazF activator -3, DUSP3 inh 45, BoNT A protease -7 and Autofluor counter 21966*.
COCc1nnc(NC(=O)c2cccc(NC(=O)c3ccccc3)c2)s1 was read as BoNT F protease 3, Anthrax LF prot -1, MazF activator 1, DUSP3 inh 11, BoNT A protease -1 and Autofluor counter 4556.
Screening CCOC(=O)N1CCN(Cc2nc3c(c(=O)n(C)c(=O)n3C)n2CCCc2ccccc2)CC1 returned BoNT F protease 3, Anthrax LF prot -3, MazF activator -17, DUSP3 inh 7, BoNT A protease 2 and Autofluor counter 20078*.
Screening CCOc1ccc(NC(=O)NCCN2C(C)CCCC2C)cc1 (stereo not drawn) returned BoNT F protease -1, Anthrax LF prot 0, MazF activator 3, DUSP3 inh 19, BoNT A protease -1 and Autofluor counter 17584*.
Screening CCCC(CCC)C(=O)Nc1ccc2c(c1)N(C(=O)CCN1CCN(C)CC1)c1ccccc1CC2 returned BoNT F protease -8, Anthrax LF prot -2, MazF activator 13, DUSP3 inh 30, BoNT A protease 0 and Autofluor counter 4459.
`CCCNC(=O)C1(C)CCN(Cc2cc(-c3ccccc3)on2)C1` (stereo not drawn) gave BoNT F protease 6, Anthrax LF prot -5, BoNT A protease 0 and Autofluor counter 3688.
N#CCCn1c(-c2nonc2NC(=O)c2ccccc2Cl)nc2ccccc21 was read as BoNT F protease -15, Anthrax LF prot -4, MazF activator 81*, DUSP3 inh 6, BoNT A protease -2 and Autofluor counter 9411.
For O=C(Nc1ccc(N2CCN(C(=O)c3ccco3)CC2)cc1)c1ccco1 the results were BoNT F protease -3, Anthrax LF prot 0, MazF activator -7, DUSP3 inh 28, BoNT A protease 0 and Autofluor counter 3782.
`COc1ccc(C(=O)Nc2ccc3nc(C)c(C)nc3c2)cc1` gave BoNT F protease 6, Anthrax LF prot 11, MazF activator 15, BoNT A protease 0 and Autofluor counter 3841.
For COc1ccc(N2C(=NC(=O)C3CC3)SC3CS(=O)(=O)CC32)cc1Cl (stereo not drawn) the results were BoNT F protease 2, Anthrax LF prot 1, MazF activator -3, DUSP3 inh -8, BoNT A protease 0 and Autofluor counter 5219.
For Cc1cc(C)c(NC(=O)C(C)Sc2nc3ccc(N4C(=O)c5ccccc5C4=O)cc3s2)c(C)c1 (stereo not drawn) the results were BoNT F protease 0, Anthrax LF prot -2, MazF activator 5, DUSP3 inh 3, BoNT A protease inconclusive and Autofluor counter 16290*.
`Cc1cccc(C(=O)Nc2cccc(-c3cnc4ccccc4n3)c2)c1` gave BoNT F protease -2, Anthrax LF prot -2, MazF activator 53*, DUSP3 inh -11, BoNT A protease 0 and Autofluor counter 10686.
For O=C1CCN(CC2CCCCC2)C=C1C(=O)c1ccccc1 the results were BoNT F protease -3, Anthrax LF prot 7, MazF activator 11, BoNT A protease 0 and Autofluor counter 4180.
For CCc1c(C)nc(SCC(=O)NNC(=O)c2ccco2)[nH]c1=O the results were BoNT F protease -5, Anthrax LF prot -2, MazF activator 9, DUSP3 inh 10, BoNT A protease 0 and Autofluor counter 5801.
Screening Cc1nnc(SCC(=O)NC2CCCCCC2)n1C returned BoNT F protease 4, Anthrax LF prot -2, MazF activator 2, DUSP3 inh 33, BoNT A protease 1 and Autofluor counter 5614.
O=C(CC1C(=O)NCCN1C(=O)Nc1ccccc1)Nc1ccc(F)cc1 (stereo not drawn) was read as BoNT F protease inconclusive, Anthrax LF prot -8, MazF activator 5, DUSP3 inh 27, BoNT A protease -10 and Autofluor counter 4628.
For NC(=O)c1cc(S(=O)(=O)NCc2cccs2)cs1 the results were BoNT F protease -1, Anthrax LF prot 1, MazF activator 6, DUSP3 inh 23, BoNT A protease -1 and Autofluor counter 5960.
Screening CCOc1cccc(C2C(C(=O)c3ccc(C)o3)=C(O)C(=O)N2c2nccs2)c1 (stereo not drawn) returned BoNT F protease 17, Anthrax LF prot 3, MazF activator active, DUSP3 inh -9, BoNT A protease 1 and Autofluor counter 4688.
`COC(=O)[C@@H](NC(=O)NCc1cccs1)C(C)C` gave BoNT F protease -1, Anthrax LF prot -5, MazF activator -10, DUSP3 inh -25, BoNT A protease 3 and Autofluor counter 18068*.
O=C(O)C1CCC(CNCc2ccccc2Cl)CC1 (stereo not drawn) was read as BoNT F protease 5, Anthrax LF prot -1, MazF activator 2, DUSP3 inh 52*, BoNT A protease 1 and Autofluor counter 2368.
`COc1cc(OC)c(C(=O)Nc2ccc(S(=O)(=O)Nc3ncccn3)cc2)cc1OC` gave BoNT F protease 5, Anthrax LF prot 0, MazF activator 1, DUSP3 inh -2, BoNT A protease 4 and Autofluor counter 21604*.
For CCc1sc(C(=O)NC)cc1Br the results were BoNT F protease 9, Anthrax LF prot 2, MazF activator 5, DUSP3 inh 11, BoNT A protease 7 and Autofluor counter 20040*.
